Experimental data from PubChem BioAssay (NCI).
The panel holds about 79,000 compounds, 15% with a hit somewhere; the sample as a whole holds those more often. Values without a mark were called inactive. Activity calls are given as the source filed them. No stated cut-off is given here; in the data, active means growth inhibition above about 70%; inactive means the rest.

Experiments:
[1] = NCI Yeast Anticancer Drug Screen. Data for the rad50 strain (AID 155);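 further: 0% = growth of vehicle-only cultures of the same strain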; conditions: S. cerevisiae rad50 strain growth inhibition; at 50.0 µM; active compounds read high
How it was run: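 Yeast carrying a defined DNA repair defect were exposed to test compounds, and growth was compared with vehicle-treated controls to give percent inhibition.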

[2] = NCI Yeast Anticancer Drug Screen. Data for the mec2-1 strain (AID 157); conditions: S. cerevisiae mec2-1 strain, at 50.0 µM, active compounds read high
How it was run: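 Vehicle-treated cultures served as reference for growth inhibition of compound-exposed mec2-1 yeast.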

[3] = NCI Yeast Anticancer Drug Screen. Data for the sgs1 mgt1 strain (AID 161);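 further: 0% = growth of cultures given vehicle only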; conditions: S. cerevisiae sgs1 mgt1 strain, at 50.0 µM, active compounds read high
How it was run: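 Test agents were incubated with a DNA-repair-mutant yeast strain. Growth was then read and compared against vehicle-treated controls.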

[4] = NCI Yeast Anticancer Drug Screen. Data for the cln2 rad14 strain (AID 165);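 further: 0% = growth equal to vehicle treated cultures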; conditions: S. cerevisiae cln2 rad14 strain, at 50.0 µM, active compounds read high
How it was run: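 Each compound was tested on cln2 rad14 yeast. Inhibition of growth was calculated against vehicle-exposed controls.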

[5] = NCI Yeast Anticancer Drug Screen. Data for the bub3 strain (AID 167); conditions: S. cerevisiae bub3 mutant strain, at 50.0 µM, active compounds read high
How it was run: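 Compounds were applied to a genetically altered yeast strain carrying a cell-cycle control defect. Growth inhibition was scored against vehicle-treated controls.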

[6] = NCI Yeast Anticancer Drug Screen. Data for the mlh1 rad18 strain (AID 175); conditions: S. cerevisiae mlh1 rad18 strain growth inhibition; at 50.0 µM; active compounds read high
How it was run: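 Vehicle-treated cultures served as the reference for growth inhibition in a yeast strain carrying DNA damage repair alterations exposed to each compound.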

| SMILES | growth inhibition [1] | growth inhibition [2] [%] | growth inhibition [3] | growth inhibition [4] [%] | growth inhibition [5] [%] | growth inhibition [6] |
| --- | --- | --- | --- | --- | --- | --- |
| c1ccc2c3[n+](ccc2c1)CCC[n+]1ccc2ccccc2c1-3 | 75.1% (active) | 38 | 85% (active) | 60 | 18.3 | 79% (active) |
| COc1ccccc1C(O)(c1ccccc1OC)C1(O)CCCCC1 | -10.2% | -2 | -5% | 13.8 | -0.1 | 1.15% |
| CC(=O)Oc1cccc2cc3cc(C)cc(OC(C)=O)c3c(OC(C)=O)c12 | -7.15% | 3.8 | 2.95% | -2.95 | 6.5 | 14.7% |
| CC(=O)Nc1ccc(C2CCCC2)cc1Br | -3.05% | -2.15 | 0% | -39.8 | -12.2 | -4.45% |
| CCOC(=O)c1nc(C)oc1C(=O)OCC | 0.85% | -12.9 | -14.6% | -13.9 | -7.3 | -3.85% |
| CCCCCCC(=O)N1SC(NC(=O)OC)=Nc2ccccc21 | 5.55% | 7.3 | 27.6% | 36.5 | 69.7 | 41% |
| O=C1C(=O)N(C2CCCCC2)C(=S)N1C1CCCCC1 | -31.9% | -30.1 | -62.1% | -2.5 | -5.2 | 12.3% |
| COc1ccc(/C=C/C(=O)c2sc(NC(=S)NC(=O)c3ccccc3F)nc2C)cc1OC | 21.1% | 8.5 | 37.6% | 30.1 | 30.9 | 22.9% |
| Brc1c(CCc2ccc3ccccc3c2Br)ccc2ccccc12 | 0.1% | 10.2 | 13.2% | -6.75 | -2.8 | 19.6% |
| CCOC(NC(=O)CC)(C(F)(F)F)C(F)(F)F | 4.3% | -24.6 | -49.9% | -3.4 | 1.85 | -36.9% |
| Cn1ccnc1SC(=O)C(Cl)(c1ccccc1)c1ccccc1 | -13.2% | 5.85 | -0.8% | -18.4 | 0.35 | 5.45% |
| Nc1ncc2ncn(CCO)c2n1 | -22.1% | -15.4 | 23.1% | 1.95 | -6.85 | 3.7% |
| Oc1ccccc1C=Nc1cccnc1 | 6.75% | -19.5 | -2.45% | -7.2 | -0.6 | 8.7% |
| CC(=O)Nc1ccc(C(=O)NN2C(=O)C(Cl)C2c2ccc([N+](=O)[O-])cc2)cc1 (stereo unspecified) | -0.05% | 19.6 | -2.05% | 1.45 | -24.4 | 8.3% |
| C=CCO[Si](C=C)(OCC=C)OCC=C | 31.8% | -10.9 | -5.35% | 10.7 | 9.6 | -3.95% |
| O=C(O)c1ccccc1/C=N\NC1=NCCN1 | -45.1% | -13.4 | -11.4% | 12.7 | -13.7 | -6.35% |
| COc1cc2c(cc1OCc1ccccc1)C(c1cc(OC)c(OC)c(OC)c1)=C1C(=O)OCC1C2 (stereo unspecified) | 9.4% | -1.1 | -16.4% | -7.2 | -1.25 | 1% |
| C=CCc1cc(C(Cc2ccccc2)NC(C)C)cc(OCc2ccccc2)c1OCc1ccccc1 (stereo unspecified) | 10.1% | 11.5 | 16.9% | -3.95 | 47.6 | 50.9% |
| O=[N+]([O-])c1ccc(Cl)c(/C=C/c2ncccn2)c1 | 11.4% | 10.1 | 7.9% | -28.1 | -1.45 | 13.9% |
| NC(=O)N/N=C/c1ccc2oc3ccccc3c2c1 | 40.2% | 19.1 | 18.4% | 16.5 | 18.4 | 44.5% |
| CSc1ccc2c(cc1=O)[C@@H](NC(=O)c1ccc([N+](=O)[O-])cc1)CCc1cc(O)c(O)c(O)c1-2 | 37.3% | 33.5 | 39.2% | 23.1 | 43.8 | 50% |

| SMILES | growth inhibition [1] | growth inhibition [2] [%] | growth inhibition [3] | growth inhibition [4] [%] | growth inhibition [5] [%] | growth inhibition [6] |
| --- | --- | --- | --- | --- | --- | --- |
| COC(=O)CCC(C)C1CCC2C3CCC4CC5CCC4(C)C3(O5)C(Br)C(Br)C12C (stereo unspecified) | -11.8% | -48.1 | -32.5% | -33 | -25.5 | -4.8% |
| O=c1[nH]nc(-c2ccccc2)n1-c1ccncc1 | -4.65% | 0.3 | -6.45% | -4.65 | 12.7 | 0.65% |
| CCOC(=O)c1ncc(Cl)cc1NC(=O)CC(=O)Nc1cc(Cl)cnc1C(=O)OCC | 59.8% | -8 | 32.5% | -31.1 | 1.1 | 20.3% |
| CCCCCCCCCCCCCCO | 21.9% | -22.8 | -19.7% | -54.8 | 1.3 | 16.9% |
| NC(=O)C(=O)C(c1ccccc1)c1ccccc1 | 0.3% | 4.55 | -1.1% | -4.05 | 7.95 | -8.35% |
| Nc1nc(=O)n(C2OC(CO)C(O)C2O)cc1F (stereo unspecified) | 10.8% | -10.2 | 4.4% | -3.1 | 11.5 | 7.6% |
| COc1ccc(N=Cc2ccc(N(CCC#N)S(=O)(=O)c3ccccc3)cc2C)cc1 | -9.4% | -10.8 | 5.5% | 13.4 | -16.8 | -10% |
| c1ccc2c(c1)NC1C3(CCC4CCCCC241)SCCS3 (stereo unspecified) | 9.45% | 2.3 | 6.8% | 8.8 | -2.1 | -1.15% |
| N#Cc1ccc(Sc2ccccc2)cc1C#N | 12.8% | -8.7 | 24.4% | 10.2 | 24.9 | 0.6% |
| Nc1ncc2c(n1)CSCC2=O | -9.4% | 27.7 | 14.1% | -2.7 | 16.9 | 12% |
| CCOc1ccc(C(=O)OCCCl)cc1 | 9.85% | 0.75 | -3.1% | 5.25 | 6.75 | 10.6% |
| C=CCC(OC(=O)C=C(C)C)c1ccc2c(c1)OCO2 (stereo unspecified) | -23.6% | -31.9 | -6.65% | -5.5 | 38.8 | 6.3% |
| CCc1c(C)nc2[nH]ncn2c1=O | 10.8% | -2.1 | 11.1% | -2.25 | 7.25 | 6.7% |
| CCOC(C[N+](C)(C)C)OCC | 9.7% | -25.6 | 2.4% | 8 | 30 | 0.3% |
| CCCCCP(=O)(CCC(C)C)CC(C)C (stereo unspecified) | 8.95% | 7.3 | 20.7% | 28.9 | -10.6 | -6.6% |
| CCCCCCOC(=O)NC1c2ccccc2Oc2ccccc21 | -0.35% | 7.15 | 10.1% | -7.2 | 7.45 | 3.15% |
| CC1=C(C(=O)NCc2ccccc2)C(c2ccc([N+](=O)[O-])cc2)C(C(=O)NCc2ccccc2)=C(C)N1 | -10.6% | -15.2 | 1.5% | 4.4 | -4.8 | -23.8% |
| O=C1NC(=O)c2ccccc2/C1=C/c1ccc2c(c1)OCO2 | -16.6% | -8.25 | -13.3% | -32.5 | -2.6 | -26.6% |
| CCOC(=O)/C=C1\NCCc2ccccc21 | -6.85% | 1.45 | 8.5% | 24 | 4.8 | 4.55% |
| O=C(/C=C/c1ccc(Cl)cc1)c1ccncc1 | 33.5% | 0 | 11.6% | 18 | 16.1 | 33.9% |
